Bioassay records (PubChem BioAssay)
Hits are enriched below; roughly 11% of the tested compounds scored in any of these assays.
HPGD block – blocks human HPGD enzyme activity; P15428; purified HPGD, NADH fluorescence kinetic, PGE2 substrate; AID 894; 4.3% of 150,000 active; Potency, µM, most hits filed as inhibitors
Target sequence (P15428 whole entry, looked up): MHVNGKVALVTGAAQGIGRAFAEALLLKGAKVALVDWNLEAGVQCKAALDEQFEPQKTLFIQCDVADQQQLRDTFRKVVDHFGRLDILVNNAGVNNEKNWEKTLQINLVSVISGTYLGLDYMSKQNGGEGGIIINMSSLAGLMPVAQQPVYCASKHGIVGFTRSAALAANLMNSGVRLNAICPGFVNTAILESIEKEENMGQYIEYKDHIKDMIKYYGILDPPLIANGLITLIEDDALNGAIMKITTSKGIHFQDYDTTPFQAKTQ
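20 nM HPGD preincubated 15 min at room temperature with compound in 50 mM Tris-HCl pH 8, 0.01% Tween 20. Started with 1 mM NAD+ and 30 uM prostaglandin E2; NADH fluorescence (360/450 nm) read 5 times over 30-s intervals, last minus first.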
ALDH1A1 inh – inhibitors of human aldehyde dehydrogenase 1A1; Purified ALDH1A1, NADH fluorescence, propionaldehyde substrate; Potency, µM (top dose mostly 75.3 µM), most hits filed as inhibitors; 7.3% of 220,000 active
PNC assembly inh – inhibitors of perinucleolar compartment assembly | activity change (PNC), negative = inhibition, % at 10 µM | 3.1% of 140,000 active | AID 2417 | PC3M PTB-GFP, PNC prevalence imaging, 16 h; hits give low values;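 active means readout at or below -70, meaning at least 70% loss of cells showing the perinucleolar compartment, a nuclear body marking cancer cells; inconclusive means readout between -30 and a set limit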
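Compounds are pinned in duplicate onto adhered PC3M cells stably expressing GFP-tagged PTB and incubated 16 h at 37 C. Cells are then fixed, nuclei stained with Hoechst, and PNC-positive cells counted.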
A number is an active result; - = inactive; ? = inconclusive; . = not tested or not shown; [ ] = dose if it differs, or a comment. Unless noted, the call rests on the fitted dose curve; in most records, active means well fitted inhibition curve with a large enough effect (not every such curve was filed as active); inconclusive means small, poorly fitted or top-dose-only effect, or another doubt; inactive means no such curve, though single readings can be large or run the other way.

SMILES | HPGD block | ALDH1A1 inh | PNC assembly inh
CN(C)/C=C(\C(=O)c1ccc(F)cc1F)c1nnnn1-c1ccccc1 | - | ? | ?
O=C(CN1CCSCC1)N/N=C/c1ccc(F)c(F)c1 | - | ? | -113
O=C(CSc1nnnn1-c1ccccc1)NC1CCCc2ccccc21 (stereo not drawn) | . | 10µM | -
CCOC(=O)C1=C(C)N=c2s/c(=C/c3ccco3)c(=O)n2C1c1cccc(OC)c1 (stereo not drawn) | 14.1µM | 3.55µM | -
Cc1ccccc1C(=O)NC1CCN(CC(=O)Nc2c(C)cccc2C)CC1 | - | ? | -
CCN(CC)S(=O)(=O)c1cccc(-c2n[nH]c(=S)n2CC(C)C)c1 | . | 7.94µM | .
CCOC(=O)C1CCCN(C(=O)c2ccc(C)cc2O)C1 (stereo not drawn) | 14.1µM | ? | -
O=C(NCCCN1CCOCC1)c1cc(Cl)ccc1[N+](=O)[O-] | - | - | ?
COc1ccc(NC(=O)C(C)NS(=O)(=O)c2ccccc2)cc1Cl (stereo not drawn) | - | ? | -
CCOc1ccccc1NC(=O)c1ccccc1-c1nc(-c2ccccc2OC)no1 | . | - | -
Cn1nnnc1SCc1ccc(Cl)cc1 | . | - | .
CCn1cc(C(=O)NCCCOC)c2cc(OC)c(OC)cc2c1=O | - | - | -
c1ccc(Cc2nnc3sc(Nc4ccccc4)nn23)cc1 | - | - | -
CCn1cc(C2C3=C(CC(C)(C)CC3=O)N(c3ccccc3)C3=C2C(=O)CC(C)(C)C3)c(C)n1 | - | - | ?
Nc1cc(=O)[nH]c(SC/C=C/c2ccccc2)n1 | - | - | -
O=C(CN(C1CCCCC1)S(=O)(=O)c1ccc(Cl)cc1)NCc1ccncc1 | - | - | -100
O=C(CCCc1ccccc1)N1CCN(c2ccc([N+](=O)[O-])cc2)CC1 | - | 22.4µM | -
COc1nc(N(C#N)CC(N)=O)nc(N2CCCC2)n1 | - | - | ?
Cc1nn(C(C)C(=O)O)c2ccccc12 (stereo not drawn) | - | - | -
CCOC(=O)Cn1c(-c2nonc2NC(=O)c2ccccc2F)nc2ccccc21 | ? | ? | -108
FC(F)(F)c1cc(-c2ccco2)nc(NCCc2ccccc2)n1 | ? | ? | -
CN(C)S(=O)(=O)c1ccc(C(=O)Nc2ccc(CN3CCCC3)cc2)cc1 | - | ? | -
CCSc1nnc(NC(=O)C(NC(=O)c2ccc(Cl)cc2)C(C)C)s1 (stereo not drawn) | - | - | -
O=C(CSCc1ccccc1)NNC(=S)Nc1cccc(Cl)c1Cl | - | 3.5µM | -
O=C(Nc1ccccc1)c1ccc(-c2ccccc2Cl)o1 | - | - | -92.3
SMILES | HPGD block | ALDH1A1 inh | PNC assembly inh
COc1cc(NS(=O)(=O)c2ccc3c(c2)n(C)c(=O)n3C)cc(OC)c1 | - | - | -
Fc1cccc(NC(=S)NCCc2ccccc2)c1 | - | ? | -
COc1ccccc1NC(=O)Cn1c(=O)sc2ccccc21 | - | - | -
O=C(O)c1cccc(NC(=S)NC(=O)c2ccncc2)c1 | . | - | .
O=S(=O)(NC(=S)NC1CCCCC1)c1cccs1 | . | 5.6µM | .
O=C(CSc1nnc(CNC(=O)c2c(F)cccc2Cl)o1)NCc1ccc2c(c1)OCO2 | - | - | -
CCC1CCCCN1C(=O)CSc1nnc(-c2cccs2)o1 (stereo not drawn) | ? | ? | -
COc1ccc(/C=C2\CCn3c2nc2cc(C(=O)O)ccc2c3=O)cc1O | 14µM | 22µM | -96
O=c1cc(-c2ccc([N+](=O)[O-])cc2)c2ccc(O)cc2o1 | . | - | .
O=C1C(=O)N(CNc2ccccn2)c2ccccc21 | - | 3.2µM | -
O=C(CCCn1c(=S)[nH]c2cc3c(cc2c1=O)OCO3)NC1CC1 | - | - | ?
O=C1CCCc2c1cc(C(=O)Nc1ccc(Br)cn1)c(=O)n2-c1ccccc1 | 35µM | ? | -
COc1ccc(N/C=C(/C(C)=O)c2ccccc2)cc1 | 22µM | 10µM | ?
Cc1cccc(/C=C/C(=O)c2ccc(NC3=NCCCS3)cc2)c1 | - | - | -
CC(OC(=O)c1ccc(NS(=O)(=O)c2cccs2)cc1)C(=O)N(C)C1CCCCC1 (stereo not drawn) | . | - | -
O=C(CSc1nc2ccccc2c(=O)n1Cc1ccco1)N1CCCC1 | . | - | .
Cc1ccc(C(=O)Nc2c(C)cc(-c3ccccc3)oc2=O)cc1 | . | - | .
O=C(O)c1cc(N/N=C/c2ccc3c(c2)OCCO3)ccc1Cl | - | ? | -
O=C1CSC(=S)N1N=C1CCCCCC1 | - | - | ?
CC(=O)Nc1ccc(NC(=O)CSc2nnc(-c3ccco3)n2Cc2ccco2)cc1 | - | 20µM | -
